Laboratory results from PubChem BioAssay.
The source made the active and inactive calls.

Key:
Albumin (Bos taurus) = Albumin (Bos taurus) (UniProt P02769); assay: compounds binding labelled BSA control protein – biochemical, small-molecule microarray, Alexa647 label, 635/667 nm fluorescence, artefact control for SMM control protein annotation, profiling panel (AID 1118); conditions: BSA-A647 binding, fluorescence 635 nm, higher = more signal;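 also: score merges 667 nm emission intensity and signal-to-noise per printed compound spot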
[1] = probe aXIP binding to arrayed compounds – biochemical, NeuroSMM set, 635/667 nm fluorescence, primary screen (AID 1119); conditions: small-molecule microarray, higher = more signal, called active from +8 up or from −8 down;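 also: probe is the protein aXip251-270 applied at 1 µg/mL to compound-printed slides; binding of probe to printed compounds measured as 667 nm fluorescence plus signal to noise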
[2] = probe aNOTCH3 binding on compound microarray – biochemical, small-molecule microarray, 635/667 nm fluorescence, primary screen (AID 1120); conditions: higher = more signal;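 also: probe is a biotin-tagged antibody raised against NOTCH3 rather than NOTCH3 protein; score merges spot fluorescence near 667 nm with spot signal to noise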
[3] = probe aNOTCH2 binding on compound microarray – biochemical, small-molecule microarray, 635/667 nm fluorescence, primary screen (AID 1121); conditions: higher = more signal;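 also: score merges feature fluorescence read at 667 nm with its signal to noise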
[4] = target: Carbonic anhydrase 2 (Homo sapiens) (UniProt P00918); assay: compounds binding carbonic anhydrase 2 – biochemical, small-molecule microarray, Alexa647-labelled CAII, profiling panel (AID 1122); conditions: CAII-A647 binding fluorescence, higher = more signal
[5] = COS7 lysate on small-molecule microarray, probe aHis, 635 nm (AID 1123); conditions: COS7 cell lysate, fluorescence, higher = more signal;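 also: z-score combines 667nm fluorescence intensity with signal-to-noise per printed compound spot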
[6] = probe aLAP1 signal on lysate-treated microarray – cell lysate, small-molecule microarray, COS7 lysate, primary screen (AID 1124); conditions: probe aLAP1, fluorescence, higher = more signal;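 also: lysate comes from COS7 cells expressing LAP1 and is applied at 0.3 µg/mL; score merges spot fluorescence near 667 nm with signal-to-noise over triplicate slides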
Sam68 (KHDRBS1) = assay: compounds binding KHDRBS1 protein – biochemical, small-molecule microarray, 635 nm fluorescence, primary screen (AID 1125); conditions: higher = more signal;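 also: score merges 667 nm channel intensity with signal to noise over triplicate slides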
[7] = system: Chordin-like protein 2 (CHRDL2); assay: compounds binding chordin-like 2 – biochemical, small-molecule microarray, 635 nm fluorescence, primary screen (AID 1126); conditions: fluorescence 635 nm, higher = more signal;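 also: printed compound slides probed with Chrdl2 protein at 4 µg/mL for 1 h at 4 C; score merges 667 nm emission intensity with signal to noise over three replicate slides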
[8] = target: Concanavalin-A (Canavalia ensiformis) (UniProt P02866); assay: compounds binding concanavalin A lectin – biochemical, small-molecule microarray, Alexa647 label, 635 nm, artefact control for SMM control protein annotation, primary screen (AID 1127); conditions: ConA-A647 binding fluorescence, higher = more signal;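 also: z combines 667 nm emission intensity with signal-to-noise across three replicate slides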
[9] = compounds binding Alexa647 anti-His antibody – biochemical, small-molecule microarray, 635 nm fluorescence, artefact control for SMM control protein annotation, primary screen (AID 1128); conditions: higher = more signal;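 also: score merges feature fluorescence with signal-to-noise for each printed compound spot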
[10] = system: Human papillomavirus type 1a E7 protein (residues 1-88); assay: HPV1a E7 small-molecule binders, primary screen, biochemical, small-molecule microarray, residues 1-88, 635 nm (AID 1129); conditions: small-molecule microarray binding, fluorescence 635 nm; higher = more signal
[11] = target: Focal adhesion kinase 1 (Homo sapiens) (UniProt Q05397); assay: PTK2 protein binding on printed compound slides – biochemical, small-molecule microarray, 635/667 nm fluorescence, BSA, DTT, primary screen (AID 1130); conditions: 635 nm fluorescence, higher = more signal;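 also: composite of spot emission at 667 nm and signal to noise over triplicate slides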
[12] = system: Fibrinogen (Alexa647-labelled); assay: Alexa647-fibrinogen binding to printed small molecules – biochemical, small-molecule microarray, 635/667 nm fluorescence, artefact control for SMM control-protein annotation, profiling panel (AID 1131); conditions: fibrinogen-A647 binding fluorescence, higher = more signal;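 also: z-score merges 667 nm fluorescence with per-spot signal-to-noise over triplicate slides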
[13] = target: Follistatin (Homo sapiens) (UniProt P19883); assay: FST protein binding to printed compounds – biochemical, small-molecule microarray, 635/667 nm fluorescence, primary screen (AID 1132); conditions: 635 nm fluorescence, higher = more signal
[14] = target: Fibroblast growth factor 2 (Homo sapiens) (UniProt P09038); assay: basic fibroblast growth factor binding to printed compounds – biochemical, small-molecule microarray, 635/667 nm fluorescence, primary screen (AID 1133); conditions: FGF2, fluorescence 635/667, higher = more signal
[15] = JC-1 mitochondrial potential readout, lung cancer cells – cell-based, A549, JC-1 fluorescence, basal, 24 h, 100 nL, profiling panel (AID 1138); conditions: higher = more signal;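 also: A549 lung adenocarcinoma cells under basal conditions with no added stimulus; test concentration not given here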
Lefty1 = Lefty1 protein binding to printed compounds – biochemical, small-molecule microarray, 635/667 nm fluorescence, primary screen (AID 1139); conditions: fluorescence 635/667, higher = more signal
[16] = system: wheat germ agglutinin (Triticum aestivum), Alexa647-labelled; assay: Alexa647-WGA lectin binding to printed small molecules – biochemical, small-molecule microarray, 635/667 nm fluorescence, artefact control for SMM control-protein annotation, profiling panel (AID 1140); conditions: WGA-A647 binding, 635 nm fluorescence, higher = more signal;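 also: score merges 667 nm feature emission with signal to noise over triplicate slides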
[17] = target: Luciferin 4-monooxygenase (Photinus pyralis) (UniProt P08659); assay: inhibition of purified Photinus pyralis luciferase – biochemical, luminescence, purified enzyme, 2006 set, primary screen (AID 1141); conditions: purified firefly luciferase, SteadyGlo luminescence, 30 min; higher = more signal, called active from +8 up or from −8 down;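 also: cell-free assay with purified firefly luciferase at 100 ng per well in PBS; test concentration not given here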
Luciferin 4-monooxygenase (Photinus pyralis), sequence (P08659 whole entry, looked up): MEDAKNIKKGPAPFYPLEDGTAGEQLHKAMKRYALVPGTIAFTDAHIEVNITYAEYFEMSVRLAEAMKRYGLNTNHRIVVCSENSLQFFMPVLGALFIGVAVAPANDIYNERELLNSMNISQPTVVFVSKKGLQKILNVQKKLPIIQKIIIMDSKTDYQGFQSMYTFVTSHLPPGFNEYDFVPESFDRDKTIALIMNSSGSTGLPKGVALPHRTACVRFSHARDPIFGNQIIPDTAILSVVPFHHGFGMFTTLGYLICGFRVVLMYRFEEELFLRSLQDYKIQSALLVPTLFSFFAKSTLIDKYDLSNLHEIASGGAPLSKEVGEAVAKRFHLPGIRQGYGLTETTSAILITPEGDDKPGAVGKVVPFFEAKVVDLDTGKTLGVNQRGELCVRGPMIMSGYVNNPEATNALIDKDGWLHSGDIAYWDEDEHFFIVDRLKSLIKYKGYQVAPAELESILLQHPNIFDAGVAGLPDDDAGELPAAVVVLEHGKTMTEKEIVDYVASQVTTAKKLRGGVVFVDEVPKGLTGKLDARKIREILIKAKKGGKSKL

Albumin (Bos taurus), sequence (P02769 whole entry, looked up): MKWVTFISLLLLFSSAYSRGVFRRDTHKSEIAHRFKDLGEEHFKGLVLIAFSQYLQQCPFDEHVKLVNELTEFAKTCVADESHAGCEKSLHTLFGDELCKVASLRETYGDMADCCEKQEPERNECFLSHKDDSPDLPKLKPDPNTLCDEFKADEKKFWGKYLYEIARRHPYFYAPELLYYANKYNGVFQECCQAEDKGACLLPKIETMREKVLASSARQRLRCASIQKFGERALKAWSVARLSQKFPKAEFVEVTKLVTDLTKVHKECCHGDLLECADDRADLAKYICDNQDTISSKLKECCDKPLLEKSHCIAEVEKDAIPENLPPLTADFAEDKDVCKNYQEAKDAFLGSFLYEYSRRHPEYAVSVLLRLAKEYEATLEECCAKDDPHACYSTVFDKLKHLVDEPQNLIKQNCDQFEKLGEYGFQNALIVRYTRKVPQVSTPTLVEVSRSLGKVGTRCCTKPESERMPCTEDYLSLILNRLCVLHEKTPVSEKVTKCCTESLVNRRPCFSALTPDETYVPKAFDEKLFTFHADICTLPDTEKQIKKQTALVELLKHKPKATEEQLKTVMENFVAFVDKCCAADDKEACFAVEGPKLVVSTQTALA
Focal adhesion kinase 1 (Homo sapiens), sequence (Q05397 whole entry, looked up): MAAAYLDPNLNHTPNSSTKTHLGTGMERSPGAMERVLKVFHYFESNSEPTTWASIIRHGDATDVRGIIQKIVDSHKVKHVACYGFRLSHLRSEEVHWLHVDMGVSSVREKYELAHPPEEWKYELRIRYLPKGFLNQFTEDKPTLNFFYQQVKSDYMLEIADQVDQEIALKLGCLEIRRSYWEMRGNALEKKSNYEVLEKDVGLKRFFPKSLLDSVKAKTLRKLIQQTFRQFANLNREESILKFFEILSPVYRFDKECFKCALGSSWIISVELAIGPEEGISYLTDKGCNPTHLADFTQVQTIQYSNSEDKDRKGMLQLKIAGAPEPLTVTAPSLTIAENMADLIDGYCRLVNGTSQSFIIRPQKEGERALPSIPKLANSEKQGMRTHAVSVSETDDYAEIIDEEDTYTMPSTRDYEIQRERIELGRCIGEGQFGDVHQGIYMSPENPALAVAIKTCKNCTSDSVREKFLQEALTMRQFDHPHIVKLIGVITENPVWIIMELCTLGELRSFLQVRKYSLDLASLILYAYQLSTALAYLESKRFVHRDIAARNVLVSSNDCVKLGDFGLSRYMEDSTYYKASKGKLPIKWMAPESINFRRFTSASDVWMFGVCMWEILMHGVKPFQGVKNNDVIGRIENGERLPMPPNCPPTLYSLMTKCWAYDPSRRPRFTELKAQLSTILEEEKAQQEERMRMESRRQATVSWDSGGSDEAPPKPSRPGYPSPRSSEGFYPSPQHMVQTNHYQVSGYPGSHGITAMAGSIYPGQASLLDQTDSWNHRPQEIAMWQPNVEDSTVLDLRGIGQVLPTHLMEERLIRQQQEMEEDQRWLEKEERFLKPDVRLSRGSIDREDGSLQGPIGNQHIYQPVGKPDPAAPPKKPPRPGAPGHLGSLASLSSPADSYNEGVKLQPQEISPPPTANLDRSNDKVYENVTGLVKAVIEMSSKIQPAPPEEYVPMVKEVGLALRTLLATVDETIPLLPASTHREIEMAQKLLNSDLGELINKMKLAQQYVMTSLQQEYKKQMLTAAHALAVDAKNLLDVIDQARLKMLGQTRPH
Fibroblast growth factor 2 (Homo sapiens), sequence (P09038 whole entry, looked up): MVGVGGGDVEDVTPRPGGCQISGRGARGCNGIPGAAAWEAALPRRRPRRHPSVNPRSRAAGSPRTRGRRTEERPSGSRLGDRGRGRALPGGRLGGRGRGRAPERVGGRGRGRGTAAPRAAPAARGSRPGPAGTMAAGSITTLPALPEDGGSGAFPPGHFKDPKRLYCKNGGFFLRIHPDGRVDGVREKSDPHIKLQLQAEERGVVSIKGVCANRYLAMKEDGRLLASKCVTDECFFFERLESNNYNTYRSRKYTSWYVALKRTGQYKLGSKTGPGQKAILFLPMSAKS
Concanavalin-A (Canavalia ensiformis), sequence (P02866 whole entry, looked up): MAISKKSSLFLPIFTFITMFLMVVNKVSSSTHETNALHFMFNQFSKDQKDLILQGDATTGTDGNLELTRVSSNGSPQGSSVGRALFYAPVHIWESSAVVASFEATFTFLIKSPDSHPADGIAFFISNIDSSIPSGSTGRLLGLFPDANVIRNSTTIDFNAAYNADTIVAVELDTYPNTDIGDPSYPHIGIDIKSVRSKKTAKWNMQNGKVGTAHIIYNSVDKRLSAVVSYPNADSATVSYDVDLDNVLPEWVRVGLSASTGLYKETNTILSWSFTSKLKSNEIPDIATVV
Follistatin (Homo sapiens), sequence (P19883 whole entry, looked up): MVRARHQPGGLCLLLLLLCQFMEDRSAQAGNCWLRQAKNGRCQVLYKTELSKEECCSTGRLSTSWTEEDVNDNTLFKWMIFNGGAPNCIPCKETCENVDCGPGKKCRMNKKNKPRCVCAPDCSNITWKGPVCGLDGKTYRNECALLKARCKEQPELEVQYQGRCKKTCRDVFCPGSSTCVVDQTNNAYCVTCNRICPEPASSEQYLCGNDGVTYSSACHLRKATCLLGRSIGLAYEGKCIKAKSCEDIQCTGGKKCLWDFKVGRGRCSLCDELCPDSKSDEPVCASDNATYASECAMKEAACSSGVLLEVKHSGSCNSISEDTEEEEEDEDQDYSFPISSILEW

Row | SMILES | composite z-score (Albumin (Bos taurus)) | composite Z-score [1] | composite z-score [2] | composite z-score [3] | composite z-score [4] | composite z-score [5] | composite z-score [6] | composite z-score (Sam68 (KHDRBS1)) | composite z-score [7] | composite z-score [8] | composite z-score [9] | composite z-score [10] | composite z-score [11] | composite z-score [12] | composite z-score [13] | composite z-score [14] | z-score [15] | composite z-score (Lefty1) | composite z-score [16] | z-score [17]
1 | CO[C@@H]1C=CCC(=O)N[C@@H](C)C(=O)OC[C@@H](NS(=O)(=O)c2ccc(C)cc2)[C@H](C)C=CCC(=O)OC[C@H]1C | -1.19 | 0.51 (inactive) | -0.0898 | -0.242 | -0.662 | -0.971 | -0.0366 | -0.583 | 1.07 | -0.479 | -0.605 | -0.56 | -0.0987 | -0.14 | 0.833 | 0.638 | -0.198 | 0.841 | 0.326 | -0.567 (inactive)
2 | C#CCCCON=C1C[C@@H](O)[C@@H](O)[C@@H]2[C@@H]3C(=O)N([C@@H](C)c4ccccc4)C(=O)[C@@H]3CC[C@@H]12 | 0.356 | -0.51 (inactive) | 0.114 | -0.165 | 0.717 | 0.0072 | 0.0247 | -0.105 | -0.13 | 0.123 | -0.559 | -0.82 | -0.0567 | -0.181 | -0.326 | -0.141 | -0.683 | -0.32 | 0.0859 | 0.993 (inactive)
3 | CO[C@H]1COC(=O)CC=C[C@H](C)[C@H](OC)COC(=O)[C@@H](C)NC(=O)CC=C[C@@H]1C | -0.487 | -0.347 (inactive) | -0.0319 | -0.164 | -0.54 | 1.95 | -0.0788 | -0.445 | 1.49 | -0.898 | 0.491 | -1.08 | 0.764 | -2.18 | 1.23 | 1.47 | -0.838 | 1.52 | -0.206 | 1.14 (inactive)
4 | COC(=O)CC=C[C@@H](C)[C@@H](C=NOC[C@@H](O)COCc1ccco1)OC | -0.15 | -2 (inactive) | -0.262 | -0.14 | -0.134 | -0.452 | 0.0649 | -0.684 | 1.36 | -0.619 | 1.46 | -0.464 | -0.354 | -1.2 | 1.15 | 0.509 | 0.662 | 1.02 | -0.83 | -1.3 (inactive)
5 | COC(=O)CC=C[C@@H](C)[C@@H](C=NOC[C@@H](O)[C@H]1O[C@@H]2OC(C)(C)O[C@@H]2[C@H]1O)OC | -0.0287 | -0.931 (inactive) | -0.0647 | -0.13 | -0.131 | -0.104 | 0.149 | 0.444 | 0.744 | 0.333 | 1.57 | 0.612 | 0.167 | 0.0843 | 0.834 | 0.943 | 0.0187 | 0.59 | 0.006 | -0.512 (inactive)
6 | CO[C@@H](C(C)C)[C@@H](C)C1OC(=O)CC1O (stereo not given in full) | -0.145 | 0.0923 (inactive) | -0.159 | -0.166 | -0.169 | -0.18 | -0.542 | -0.22 | -0.598 | -0.347 | -0.647 | -0.579 | 0.0539 | -1.29 | -0.989 | -0.278 | 0.000179 | -0.633 | -0.282 | 0.159 (inactive)
7 | CO[C@@H]1COC(=O)[C@H](COCc2ccccc2)NC(=O)CC=C[C@@H](C)[C@H](OC)COC(=O)[C@@H](C)NC(=O)CC=C[C@H]1C | -0.764 | -0.0478 (inactive) | 0.127 | -0.126 | -0.557 | -0.887 | -0.184 | 0.0125 | 1.02 | -3.28 | -1.39 | -1.64 | -0.474 | -1.65 | 1.07 | 1.16 | 1.27 | 0.979 | -0.999 | -0.963 (inactive)
8 | CCOC(=O)[C@H](Cc1ccccc1)NC(=O)CCC1CC(OC(=O)NCCc2ccc(F)cc2)CC2(CCCC(COC(=O)NCCC(C)C)O2)O1 (stereo not given in full) | 0.508 | 1.05 (inactive) | 0.0939 | -0.114 | 0.28 | 1.17 | -0.0236 | 1.31 | 0.0858 | 0.831 | 1.05 | 1.12 | 0.156 | 0.871 | 0.967 | 1.02 | 0.833 | 0.743 | 0.381 | 0.553 (inactive)
9 | CC(=O)OC[C@H]1O[C@H](C#CCC2CCCCC2)C=C[C@@H]1OC(C)=O | 0.718 | -0.106 (inactive) | -0.154 | -0.0632 | 0.494 | 0.853 | 0.53 | 0.953 | 0.32 | 1.04 | 0.502 | 0.916 | -0.146 | 0.672 | 0.675 | 0.339 | 0.587 | 0.513 | 0.371 | -2.68 (inactive)
10 | C#CCCCON=C1C[C@@H](O)[C@@H](O)[C@@H]2[C@@H]3C(=O)N(C4CCCCC4)C(=O)[C@@H]3CC[C@@H]12 | 0.42 | 0.0436 (inactive) | -0.11 | -0.129 | 0.621 | 0.65 | 0.172 | -0.513 | 0.422 | 0.335 | 0.16 | 0.256 | 0.394 | 0.486 | 0.513 | 0.0704 | -0.404 | 0.363 | 0.329 | -0.0138 (inactive)
11 | CCN1C(=O)[C@H]2[C@H]3[C@H](O)[C@H](O)CC(=NOC(C)CN4CCCc5nc(C)c(C)cc54)[C@@H]3CC[C@H]2C1=O (stereo not given in full) | -0.558 | 0.635 (inactive) | 0.148 | 0.0137 | 0.014 | -0.0995 | 0.284 | 1.05 | 0.893 | -0.471 | -0.245 | 0.509 | 0.335 | 0.116 | 0.703 | 0.462 | 0.623 | 0.737 | -0.393 | 0.126 (inactive)
